Compound activity from PubChem BioAssay.
In the library only some 6.8% were active in any assay of this set; here they are far more common.
A340 absorber: compounds absorbing at 340 nm. compound absorbance at 340 nm, fold over control. fold change at 10 µM. 65,000 tested, under 10 active. AID 708;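 active = at 10 µM dose, initial 340 nm absorbance at least 2 fold that of control wells; inactive = change under 2 fold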;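 note: initial absorbance extrapolated from kinetic A340 decline of NADH oxidation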
Fluor 339 460: intrinsic fluorescence of library compounds, ex339/em460 – biochemical, MLSMR library, data from DPM-DC assay, artefact control, profiling panel; fluorescence fold increase at 10 µM; compound autofluorescence, ex339/em460 nm, NADH buffer; active compounds read high; 1 = no-compound wells, NADH background; actives 5.5% (n = 65,000);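 active = at 10 µM, mean starting fluorescence two-fold or more over control wells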;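 note: signal is the first read of a kinetic run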
DPM-DC inhibit: inhibitors of Streptococcus pneumoniae diphosphomevalonate decarboxylase; purified DPM-DC, PK/LDH coupled NADH fluorescence; calls only at 10 µM; actives 0.49% (n = 65,000); AID 556;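 active = the 320 compounds with the highest percent inhibition in the single-dose primary screen, excluding strongly autofluorescent ones, cut at about 32% in these data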;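 note: kinetic rate of NADH fluorescence loss reporting ADP formed by the decarboxylase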
NADH enzymes: inhibition of NAD/NADH coupling enzymes, library profiling | coupled PK/LDH NADH assays, four targets | IC50, µM (top dose mostly 10 µM), without a hit: top-dose inhibition | actives 0.02% (n = 65,000) | AID 774;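 active = single-dose screening hits from any of four coupled enzyme assays that gave an IC50 when retested across doses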;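 note: the DPM-DC format reads NADH fluorescence rather than 340 nm absorbance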
Spn PMK inh: S. pneumoniae PMK inhibition; inhibition, % at 10 µM; purified PMK, PK/LDH-coupled NADH absorbance 340 nm; AID 539; actives 0.49% (n = 65,000);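 active = top-ranked compounds by inhibition in the single 10 µM screen, taking a fixed number of the strongest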;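 note: 0% = full reaction with DMSO carrier and 100% = background rate without enzyme reaction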
Spn MK inh: inhibitors of Streptococcus pneumoniae mevalonate kinase | purified MK, PK/LDH-coupled NADH absorbance 340 nm | inhibition, % at 10 µM | actives 0.48% (n = 65,000) | AID 555;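 active = ranked among the strongest by inhibition in the single 10 µM screen, a fixed top-ranked set picked for dose follow-up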
The depositor's hits bear a star; i = inactive; nt = no result shown; + = active, no number.

SMILES	A340 absorber	Fluor 339 460	DPM-DC inhibit	NADH enzymes	Spn PMK inh	Spn MK inh
Cn1c(C(C#N)C2=C(Cl)C(=O)N(c3ccccc3)C2=O)nc2ccccc21 (centres undefined)	1.03	1.12	i	10.0%	17.0	1.0
CN(C(=O)c1cccc(C#N)c1)c1nnc(-c2ccccn2)s1	1.03	2.11*	i	12.0%	15.0	19.0
Cc1nc2ccc(C(=O)O)cc2c2c1CC(C)S2 (centres undefined)	1.02	3.04*	nt	2.0%	3.0	9.0
CCn1c(=NC(=O)c2ccc(S(=O)(=O)N3CCOCC3)cc2)sc2cccc(OC)c21	1.11	4.68*	nt	2.0%	4.0	0.0
CCc1cc2c(=O)c(Oc3ccccc3)c(C)oc2cc1O	1.09	2.21*	nt	2.0%	0.0	4.0
COCCNc1cc(C)nc2c3c(C)cc(C)nc3nn12	1.01	3.83*	nt	9.0%	8.0	10.0
Cc1cc(C)c2c(N)c(C(=O)N3CCCCCC3)sc2n1	1.05	2.16*	i	7.0%	0.0	0.0
CCN1C(=O)c2ccc(-c3nc4ccccc4c(=O)o3)cc2C1=O	1.07	2.17*	nt	5.0%	5.0	5.0
O=C(CN1CCc2ccccc2C1)c1cccs1	1.03	1.05	i	16.0%	18.0	30.0
Nc1nc(N2CCOCC2)nc2ccccc12	1.01	3.95*	nt	7.0%	2.0	12.0
COc1ccc2cc3cc(C(=O)N4CCN(Cc5ccc6c(c5)OCO6)CC4)oc3nc2c1	1.06	5.03*	nt	8.0%	14.0	1.0
Cc1oc2c(O)c(O)ccc2c(=O)c1-c1cnn(-c2ccccc2)c1	1.06	1.07	i	3.0%	1.0	8.0
O=c1c2c(nc3n1CCCCC3)-c1ccccc1CC21CCCC1	1.03	1.03	i	7.0%	8.0	12.0
CC(NC(=O)OCc1ccccc1)C(=O)N1CC(O)CC1C(=O)O (centres undefined)	0.98	1.04	i	4.0%	9.0	14.0
CN(C)C(=O)Oc1cccc([N+](C)(C)C)c1	0.97	1.01	i	2.0%	0.0	5.0
Cc1ccc(C)c(OCCOCCN2CCOCC2)c1	1.03	1.09	i	0.0%	0.0	1.0
CCc1nn(CC(=O)N2CCN(Cc3ccc4c(c3)OCO4)CC2)c(=O)c2cc3occc3n12	0.99	1.06	i	3.0%	22.0	0.0
CC(=O)Nc1ccc(C(=O)n2nc(C)cc2C)cc1	1.01	1.07	i	0.0%	0.0	0.0
Clc1ccc(N2CCN(c3ncnc4c3oc3ccccc34)CC2)cc1	1.05	3.7*	nt	7.0%	9.0	5.0
Cc1cc2n(n1)C(c1ccc(N(C)C)cc1)Nc1ccccc1-2 (centres undefined)	1.07	3.71*	nt	3.0%	6.0	0.0
O=C(Cc1ccccc1)Nc1ccc(-c2nnc(-c3ccco3)o2)cc1	1.01	2.65*	i	13.0%	12.0	5.0
O=c1[nH]c(N2CCc3ccccc3C2)nc2c1CCCC2	1.04	1.08	i	5.0%	6.0	8.0
CC1CCCN(S(=O)(=O)c2cccc(-c3cn4cccnc4n3)c2)C1 (centres undefined)	1.09	3.59*	nt	13.0%	11.0	14.0
CCc1nnc(NC(=O)CCC(=O)N2CCN(CCOc3ccc(C)cc3)CC2)s1	1.04	1.1	i	5.0%	8.0	6.0
COc1ccccc1-c1noc(-c2cccnc2)n1	0.98	1.07	i	4.0%	9.0	10.0
SMILES	A340 absorber	Fluor 339 460	DPM-DC inhibit	NADH enzymes	Spn PMK inh	Spn MK inh
COC(=O)c1c(F)c(F)c(NCCO)c(F)c1F	1.04	1.09	i	2.0%	0.0	6.0
COc1cc2[nH]c3c(N4CCC(C(N)=O)CC4)ncnc3c2cc1OC	1.03	2.8*	i	12.0%	19.0	3.0
N#CC(c1nc2ccccc2nc1N1CCCC1)S(=O)(=O)c1ccccc1 (centres undefined)	1.06	2.26*	nt	9.0%	5.0	12.0
Cc1noc(C)c1COC(=O)c1ccc(-c2nc3ccccc3s2)s1	1.07	3.96*	i	1.0%	1.0	2.0
C=CCn1c(Cc2cccs2)nnc1SCC(=O)Nc1cc(OC)cc(OC)c1	1.04	1.12	i	8.0%	19.0	5.0
COc1cc(C(c2nnnn2C(C)(C)C)N2CCN(c3nc4ccccc4s3)CC2)ccc1O (centres undefined)	1	1.13	i	2.0%	4.0	3.0
